The list is not random: actives were taken first. Their share in the collection is about 2.9%.
SNCA expr inh = Primary qHTS assay for inhibitors of alpha-synuclein gene (SNCA) expression. HEK-293 SNCA-luciferase knock-in, luminescence, 24 h. AID 1671194, 2021. Potency, µM (series often up to 57.2 µM), for the others: top-dose activity change, negative = inhibition, hits mostly inhibitors. hit rate 0.17% among 140,000;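 also: potency is read from the fitted curve at half-maximal effect; plate controls were DMSO cells for no effect and cell-free wells for full effect; nearly all actives have a fitted effect of over 45% in size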
HEK293 viab = GF-AFC viability counterscreen for inhibitors of alpha-synuclein gene (SNCA) expression; hit rate 0.12% among 150,000; Potency, µM (doses to about 57.1 µM), inactives show at the highest dose activity change, negative = cytotoxicity, actives largely listed as cytotoxic; AID 1671193, 2021; HEK-293-SNCA-luc viability, GF-AFC fluorescence, 24 h;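 also: potency is read from the fitted curve at half-maximal effect; 0% = DMSO-treated cells and -100% = medium-only wells without cells; nearly all actives have a fitted effect of over 30% in size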
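Cytotoxicity counterscreen: after 24 h compound treatment of genome-edited SNCA-luciferase HEK-293 cells, live-cell protease substrate GF-AFC read by fluorescence after 30 min; activity scaled between DMSO (0%) and medium-only (-100%), curves Hill-fitted.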
IP6K1 inhibitor = Primary qHTS assay for small molecule inhibitors of Inositol hexaphosphate kinase 1 (IP6K1). Inositol hexakisphosphate kinase 1 (Homo sapiens), Q92551. IP6K1 kinase, ADP-Glo luminescence, 2 h; active compounds read low. activity change, % (series mostly up to about 58 µM). hit rate 0.81% among 140,000. AID 1645851, 2021; in the data active = activity change below about -25%; also: % is scaled to controls: 0 for no effect and ±100 for the full control effect
Target sequence (Q92551 whole entry, looked up): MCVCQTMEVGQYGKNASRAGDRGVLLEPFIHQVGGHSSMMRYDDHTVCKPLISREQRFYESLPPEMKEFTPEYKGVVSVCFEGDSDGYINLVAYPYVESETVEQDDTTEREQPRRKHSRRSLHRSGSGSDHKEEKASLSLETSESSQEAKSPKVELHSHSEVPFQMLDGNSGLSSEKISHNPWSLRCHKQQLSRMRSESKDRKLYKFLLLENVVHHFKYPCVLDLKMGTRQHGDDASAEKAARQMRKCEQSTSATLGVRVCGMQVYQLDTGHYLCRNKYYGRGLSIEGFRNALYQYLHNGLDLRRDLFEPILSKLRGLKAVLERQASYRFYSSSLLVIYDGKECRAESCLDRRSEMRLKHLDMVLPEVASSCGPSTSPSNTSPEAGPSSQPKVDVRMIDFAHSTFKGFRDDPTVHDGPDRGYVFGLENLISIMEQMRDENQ
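ADP-Glo luminescence measures ADP made by human IP6K1 during a 2 h RT reaction with ATP/IP6 (mix at 1.3 mM/130 uM); top library doses 57.5 and 19.1 uM final.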
KDM5B inhibitor = Primary screen for KDM5B Histone Demethylases FDH-coupled qHTS; Lysine-specific demethylase 5B (Homo sapiens), Q9UGL1; KDM5B demethylase, FDH-coupled NADH fluorescence (FDH is formaldehyde dehydrogenase); hit rate 2.6% among 220,000; Potency, µM (doses to about 57.7 µM), hits mostly inhibitors; also: potency is read from the fitted curve at half-maximal effect; 0% is about no effect; nearly all actives have a fitted effect of over 70% in size
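Here, H3K4me3 peptide (12.5 µM in substrate mix) is demethylated by KDM5BΔAP, 200 nM final, after 10 min compound exposure. Formaldehyde product is coupled through FDH (0.25 U/mL in mix) to NADH fluorescence; 30-min ΔRFU feeds dose-response curves.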
* marks the source's active call; other numbers are inactive results; i = inactive; ? = inconclusive; / = no result shown; ! = not active in a repeat; [ ] = remark or other dose. Unless noted, calls follow the shape of the dose curve; as a rule, active = well fitted curve in the direction sought with a large enough effect; inconclusive = small, poorly fitted or top-dose-only effect, or another doubt; inactive = no such curve, though single readings can be large; an effect the other way counts as inactive or inconclusive.

SMILES	SNCA expr inh	HEK293 viab	IP6K1 inhibitor	KDM5B inhibitor
Cc1nn2c(c1-c1ccccc1OCc1ccccc1)N(Cc1ccccc1O)CCC2	?	-18.5%[87.6 µM]	13.6	?
CN1CC(=O)N(C2CCCNCC2)Cc2c(NCC3CCCCC3)ncnc21 (centres undefined)	10.7%	3.9%	-2.2	?
CC1(COc2ccccc2)COc2ccc(C(=O)NCCc3ccccn3)cc2N1 (centres undefined)	-29.9%[87.6 µM]	-6.9%[87.6 µM]	10.5	31.6µM*
CN(Cc1ccccc1)C(=O)C[C@@H]1c2nc(NC(=O)c3ccc(F)cc3)sc2C[C@@H]2[C@](C)(CO)[C@H](O)CC[C@]21C	-27.7%	-29.4%	6.4	35.5µM*
COC(=O)c1c(C)sc2c1OC(N)=C(C#N)C21C(=O)N(Cc2ccccc2F)c2ccccc21 (centres undefined)	/	/	/	i
O=C(Cc1ccc(F)cc1)N1CCOc2ccc(CN3CCc4ccccc4C3)cc2C1	-12.9%	-9.3%	-0.2	i
Cn1c(C(=O)NCCc2ccccn2)nc2nc(-c3ccccc3)c(Cl)cc21	-16.8%[87.6 µM]	-13.3%[87.6 µM]	-0.7	35.5µM*
CN1Cc2cccn2CC1CNC(=O)Nc1cccc(F)c1 (centres undefined)	-25.0%	-10.5%	13.4	?
O=C1N(c2ccc(F)cc2)CCOC12CCN(Cc1ccccc1Cl)CC2	-12.9%[87.6 µM]	4.9%[87.6 µM]	-1.8	i
Cc1nc(NCCN2CCCC(C(N)=O)C2)c2cccnc2n1 (centres undefined)	-2.5%	-16.5%	3.8	25.1µM*
CC1=C[C@@H](CNc2ccccn2)[C@H](C(C)C)C[C@H]1Cc1nnc(-c2cncn2C)o1	?	-28.0%[87.6 µM]	-3.5	35.5µM*
Cc1ccc(S(=O)(=O)c2nnn3c2nc(N2CCOCC2)c2ccccc23)cc1C	4.4%	5.8%	15.0	79.4µM*
CCn1c(=O)c2ccnn2c2ccc(C(=O)NCc3ccc(OC)cc3OC)cc21	-13.7%	2.0%	7.9	?
O=C(O)c1ccc(-c2nnc3ccc(NC(=O)C4CCC4)cn23)cc1	148.5%	2.2%	-0.9	31.6µM*
COc1cc(NC(=O)c2cc3n(n2)CC(c2ccc(Br)cc2)OC3)cc(OC)c1OC (centres undefined)	?	-19.3%	-3.5	31.6µM*
O=C(CCc1nc2ccccc2s1)N1CC2CC(C1)[C@H]1CCCC(=O)N1C2 (some centres undefined)	10.1%	-0.5%	12.7	i
CCOc1ccc(C(=O)N2CC(COC)C3(CCNCC3)C2)cc1OCC (centres undefined)	6.1%	-11.2%	-2.9	i
Fc1ccccc1CSc1nnc(-c2ccccc2F)n1C1CC1	/	/	/	i
N#Cc1cccc(CN2Cc3[nH]cnc3C[C@H]2C(=O)NCc2ccco2)c1	-14.2%[87.6 µM]	-12.7%[87.6 µM]	17.9	31.6µM*
CCc1noc(-c2cccn3c(CNC(=O)c4cc(C)ccc4C)nnc23)n1	-24.6%	1.3%	22.4	10µM*
COc1ccc(NC(=O)c2ccc3c(c2)C2(CCN(C)C2)CN3Cc2ccccc2)cc1 (centres undefined)	-6.7%[87.6 µM]	3.8%[87.6 µM]	7.7	?
O=C(Nc1cccc(C(F)(F)F)c1)c1cnc2c(c1)N(Cc1ccccc1)CCC2	-27.9%[87.6 µM]	-16.1%[87.6 µM]	1.6	7.08µM*
CCC(=O)N1CCCc2cc(S(=O)(=O)Nc3ccc(C)c(C)c3)ccc21	-9.6%	-2.0%	-4.7	?
Cc1cc(C)nc(N2CCN(C(=O)C3CCN(CC(N)=O)CC3)CC2)n1	?	4.3%	0.0	28.2µM*
COc1ccccc1C(=O)NC1CCN(c2cc(-c3cccs3)[nH]n2)C1 (centres undefined)	-23.9%	?	4.5	15.8µM*
SMILES	SNCA expr inh	HEK293 viab	IP6K1 inhibitor	KDM5B inhibitor
Cc1cccc(NC(=O)CN2C(=O)C(c3ccccc3)=NC23CCCC3)c1C	15.8µM*	-17.2%[12.5 µM]	11.2	i
CCCCCNS(=O)(=O)c1ccc(N2CCCCS2(=O)=O)cc1	-2.5%	13.6%	7.5	i
CC(=O)NCC1CCCN(Cc2ccc(-c3ccccc3C#N)o2)C1 (centres undefined)	?	-13.4%	16.8	28.2µM*
Cn1cc(-c2cnc3[nH]cc(CC(=O)Nc4cccnc4)c3c2)cn1	-3.3%[87.6 µM]	-17.9%[87.6 µM]	-12.7	39.8µM*
CSc1ncccc1C(=O)NC1CC(c2cc(=O)[nH]c(N)n2)C1 (centres undefined)	-6.1%	1.2%	12.0	i
COc1cc(F)ccc1-c1nc(-c2c(C)noc2C)cc2cc(C)oc12	68.3%[87.6 µM]	1.5%[87.6 µM]	-2.0	?
O=C(NC[C@H]1O[C@@H](CC(=O)N2CCOCC2)[C@H](O)[C@@H]1O)Nc1ccc(F)cc1F	20.8%[87.6 µM]	5.6%[87.6 µM]	0.4	i
O=S(=O)(c1cccnc1)N1CCCCC1CCN1CCOCC1 (centres undefined)	-26.3%	3.3%	0.0	i
Cc1cccc(-c2cnc3n[nH]c(-c4ccccc4)c3n2)c1	?	?	3.8	35.5µM*
O=C(Nc1ccc(Oc2ccccc2)cc1)O[C@@H]1CO[C@H]2[C@@H]1OC[C@@H]2n1nnnc1SC1CCCC1	-32.7%	-6.7%	-3.6	i
O=C(c1cn[nH]c1-c1ccc(F)cc1)N1CCC2(CC1)CC(O)CCO2 (centres undefined)	32.5%	-7.2%	0.0	i
CN(C)C[C@@H]1CN(c2ncccn2)C[C@H]1NC(=O)Cc1ccsc1	-15.4%	-1.9%	0.0	22.4µM*
CN(C)C1CCN(c2nccc(C3(c4ccccc4Cl)CCNCC3)n2)C1 (centres undefined)	46.8%	-27.5%	2.6	28.2µM*
CC1=C(C(=O)OCC(F)(F)F)C(c2ccc3c(c2)OCO3)NC(=O)N1 (centres undefined)	/	/	/	i
Cc1ccc(CN2CCC(Oc3ccc4ncccc4c3)(C(=O)O)CC2)o1	-7.3%	0.8%	-12.7	?
COc1ccc(NC(=O)CSc2c3c(nc4ccccc24)CCC3)c(OC)c1	-20.0%	-21.6%	-0.1	i
O=C(NCc1nc(-c2cccc(F)c2)c(-c2ccccn2)[nH]1)N1CCCC1	3.2%	-1.5%	10.6	22.4µM*
O=C(CCC1CCCC1)N(Cc1ccncc1)C1CC1	/	/	/	i
Cc1nc2c(OCC(=O)OC(C)(C)C)cccn2c(=O)c1-c1cc(C)n(-c2cccc(F)c2)n1	15.1%	-26.0%	1.8	?
Cc1cc(CN(C)c2ccc(-c3nc(-c4ccccc4F)no3)cn2)on1	2.2%	0.3%	-2.1	31.6µM*
O=C(N[C@H]1CCN2C(=O)N(c3cccc4nsnc34)C(=O)[C@@H]2C1)c1ccc(F)c(Cl)c1	?	-1.5%	-3.9	31.6µM*
c1ccc(-c2noc(-c3cncnc3NCCc3cccs3)n2)cc1	6.0%	6.4%	-7.2	28.2µM*
CO[C@@H]1COCC[C@H]1NC(=O)CCc1ccc(-c2ccc(Cl)cc2)[nH]1	-0.7%	-1.1%	-7.9	28.2µM*
COCCNc1ncccc1-c1noc([C@@H]2CCCN2C2CCC2)n1	-23.2%[87.6 µM]	-0.2%[87.6 µM]	-11.8	31.6µM*
CC1(COc2ccccc2)COc2ccc(C(=O)NCCc3ccccc3)cc2N1 (centres undefined)	-28.3%[87.6 µM]	-1.0%[87.6 µM]	-0.3	?
Cn1ccc2c(C(=O)NCc3cccnc3)nc(-c3cccc(F)c3)cc21	-7.5%[87.6 µM]	-8.7%[87.6 µM]	2.2	22.4µM*
O=C1NC2(CCN(Cc3ccc(F)cc3)C2)COc2ccccc21 (centres undefined)	-22.7%[87.6 µM]	-8.0%[87.6 µM]	23.0	?
